Shown are actives, neighbours in structure and some others; about 7.4% of the full set was active somewhere.
Rab9 prom act – activates the Rab9 promoter. Huh7 Rab9 promoter-luciferase reporter, luminescence, 24 h. Potency, µM (titrated, usually from 9.22 µM), inactives show top-dose activation, negative = inhibition, actives largely listed as activators. hit rate 2.8% among 320,000; also: % of control where 0% means no effect; nearly all actives have a fitted effect of over 60% in size
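Stable Rab9-luc Huh7, 1500 cells/well, 2 h settle; cmpd in DMSO, 24 h, 37 °C/5% CO2; luciferase reagent 10 min RT; luminescence.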
ELG1 genotox – inducers of genotoxicity in HEK293T ELG1-luciferase cells; HEK293T ELG1-luciferase reporter, luminescence, 16 h; Potency, µM (highest dose often 46 µM), for the others: top-dose activity change, positive = activation, actives largely listed as activators; hit rate 1.3% among 330,000; also: % of control where 0% means no effect; nearly all actives have a fitted effect of over 60% in size
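Reporter readout depends on ELG1 protein level, which increases with genetic stress. After 16 hr compound exposure at 37 °C, luciferase activity was quantified using ONE-Glo.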
FLuc counter – inhibits or activates purified firefly luciferase, miR-21 counter-screen; P08659; purified FLuc, Km substrates, luminescence inhibition; Potency, µM (titrated, usually from 57.5 µM), for inactives: top-dose activity change, negative = inhibition, actives largely listed as inhibitors; hit rate 6.9% among 360,000; AID 588342;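 also: plate controls were vehicle for no effect and reference inhibitor for full effect; nearly all actives have a fitted effect of over 55% in size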
Target sequence (P08659 whole entry, looked up): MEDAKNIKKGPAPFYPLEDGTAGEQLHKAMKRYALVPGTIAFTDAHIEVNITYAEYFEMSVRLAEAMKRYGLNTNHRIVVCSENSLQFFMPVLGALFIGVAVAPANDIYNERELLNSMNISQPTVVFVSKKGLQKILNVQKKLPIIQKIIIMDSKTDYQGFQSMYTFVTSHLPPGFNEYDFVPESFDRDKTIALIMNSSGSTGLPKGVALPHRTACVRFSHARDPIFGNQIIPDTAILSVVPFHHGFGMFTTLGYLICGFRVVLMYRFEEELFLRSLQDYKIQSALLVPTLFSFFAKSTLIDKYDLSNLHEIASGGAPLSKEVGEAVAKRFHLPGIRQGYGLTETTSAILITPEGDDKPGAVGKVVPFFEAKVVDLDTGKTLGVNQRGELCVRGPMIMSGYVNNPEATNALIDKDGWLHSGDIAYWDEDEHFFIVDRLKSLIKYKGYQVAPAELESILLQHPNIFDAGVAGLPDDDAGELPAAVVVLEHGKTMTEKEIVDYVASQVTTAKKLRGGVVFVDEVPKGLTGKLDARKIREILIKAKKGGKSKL
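Purified P. pyralis luciferase (10nM final) with 10uM D-luciferin and 10uM ATP (Km levels) in 50mM Tris acetate pH 7.5, 10mM Mg acetate, 0.01% Tween-20, 0.05% BSA; qHTS 6-point titration, ~60 µM downward; luminescence read.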
NPC1 prom act – activates the NPC1 promoter; Huh7 NPC1 promoter luciferase reporter, 24 h; Potency, µM (titrated, usually from 9.22 µM), for the others: at the top dose activation, most hits filed as activators; hit rate 2.4% among 320,000; AID 485313; also: % of control where 0% means no effect; nearly all actives have a fitted effect of over 60% in size
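Luminescence read-out of NPC1 promoter-driven luciferase in stably transfected Huh7 cells; compounds delivered in DMSO and left 24 h at 37C, 5% CO2, qHTS titration format.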
SMN2 splice enh – increases expression of the SMN2 splice variant | HEK293 SMN2-luciferase splicing reporter, luminescence, 30-36 h | hit rate 2.8% among 210,000 | Potency, µM (series often up to 46.1 µM), for the others: top-dose activity change, positive = activation, usual class: activators | AID 1458; also: % of control where 0% means no effect; nearly all actives have a fitted effect of over 55% in size
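HEK293 cells carry an SMN2 minigene-luciferase reporter in which exon 7 inclusion puts luciferase in frame. Cells were seeded at 2000 cells/well, attached for 10-12 hours, then exposed to compounds for 30-36 hours at 37C before ONE-Glo luminescence.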
An asterisk follows results filed as active; ? = inconclusive; / = no result given; [ ] = remark or other dose. Calls follow the shape of the dose curve; as a rule, active = well fitted curve in the direction sought with a large enough effect; inconclusive = small, poorly fitted or top-dose-only effect, or another doubt; inactive = no such curve, though single readings can be large; an effect the other way counts as inactive or inconclusive. Potency is read from the fitted curve at half-maximal effect.

SMILES	Rab9 prom act	ELG1 genotox	FLuc counter	NPC1 prom act	SMN2 splice enh
CC(C)CNC(=O)C(=O)Nc1c2c(nn1-c1ccccc1)CS(=O)(=O)C2	/	/	-12%	/	/
Fc1cccc(Cc2noc(CN3CCCCC3c3ccccn3)n2)c1 (stereo not drawn)	?	?	24µM*	?	/
CC1CCN(C(=O)c2ccc(NC(=O)c3cccs3)cc2)CC1	0%	2%	?	-2%	/
Cc1noc(C)c1C(=O)Nc1ccc(N(C)C)cc1	4%	16%	1%	6%	/
C/C=C/c1ccc(OCC(=O)Nc2cc(Cl)ccc2-n2cncn2)c(OC)c1	0%	0%	-1%	2%	/
COc1cccc(/C=N/Nc2ncccc2[N+](=O)[O-])c1OC	-5%	0.29µM*	0.3µM*	?	/
CN(C)CC(CCC(CN(C)C)C(=O)c1ccccc1)C(=O)c1ccccc1 (stereo not drawn)	-47%	-16%	-1%	-44%	/
O=C(Nc1ncc(Cc2cccc(Cl)c2)s1)c1cccs1	?	4%	15µM*	?	16%
COc1ccc(N(C)C(=O)c2cc3c(s2)-c2ccccc2OC3)cc1	/	/	?	/	-24%
O=C(N/N=C/c1c[nH]c2ccc(Br)cc12)c1ccncc1	-1%	0%	3%	4%	7%
CCc1sc(Nc2cccc(C)c2)nc1-c1cc2cccc(OC)c2oc1=O	/	/	7.6µM*	/	/
CC(/C=N/NC(=O)c1cccc([N+](=O)[O-])c1)=C\c1ccccc1	21%	9%	-13%	?	-2%
NNC(=O)c1ccc(CSc2cccc3cccnc23)cc1	0%	1%	?	1%	-3%
Cc1ccc(-c2nc3cc(N)ccc3o2)cc1	0.45µM*	0.33µM*	0.6µM*	0.45µM*	0.71µM*
CN1C(=O)C(Cc2c[nH]c3ccccc23)NC1=S (stereo not drawn)	/	/	/	/	13µM*
C[Si](C)(C)C#Cc1ccccc1NC(=S)Nc1ccccc1	/	/	/	/	24%
O=S(=O)(Nc1cccc(S(=O)(=O)N2CCCC2)c1)c1ccc(Cl)s1	-4%	-1%	/	1%	/
CC(C)CS(=O)(=O)C1=NSC2=NC(=O)/C(=C\c3ccc(OC(=O)c4ccco4)cc3)C(=N)N21	2%	1%	?	9%	/
Oc1ccc(/C=C/c2ccnc3ccccc23)cc1	17%	11%	24µM*	10%	21%
O=C(Nc1cccc(F)c1)NC1CC2CCCC(C1)N2C1CC1 (stereo not drawn)	3%	2%	2%	-1%	15%
COc1ccc(C(=O)Nc2ccc3nc(SCc4ccc(C)cc4)sc3c2)cc1	/	/	-1%	/	/
COC(=O)C1CCN(C(=O)c2oc3c(Cl)cc(C)cc3c2C)CC1	0.63µM*	?	11µM*	0.79µM*	/
Cc1ccc(/C(N)=N/OC(=O)COc2ccccc2Cl)cc1	-6%	23µM*	19µM*	17%	22%
Cc1nn(-c2ccc(Cl)c(Cl)c2)c(=O)c2ccccc12	19%	4%	-19%	26%	-4%
Cc1cc(OCC(=O)N2CCOCC2)ccc1NC(=O)c1ccccc1C	/	?	7.6µM*	20%	/
SMILES	Rab9 prom act	ELG1 genotox	FLuc counter	NPC1 prom act	SMN2 splice enh
COc1ccccc1C(=O)NCC(=O)NC(C)CCc1ccccc1 (stereo not drawn)	-7%	8%	3µM*	2%	/
CCOC(=O)C1CCCN(CCC(=O)Nc2ccc(OC)cc2OC)C1 (stereo not drawn)	/	/	2%	/	-4%
CCCCN1C(=O)/C(=C2\SC(N3CCOCC3)=NC2=O)c2ccccc21	2µM*	-2%	?	2µM*	/
COc1ccc(OCC(=O)Nc2nc(-c3ccc(Br)cc3)ns2)cc1	/	/	11µM*	/	/
O=C(Nc1ccc(Oc2ccc(Br)cc2)cc1)C1=CC=CN2CCS(=O)(=O)N=C12	-4%	1%	3%	-8%	/
CC(=O)Nc1cccc(N(C)S(C)(=O)=O)c1	-4%	0%	-3%	-1%	8%
CC(C)n1cc(/C=N/NC(=O)COc2cccc3cccnc23)c2ccccc21	1%	-5%	2.7µM*	0%	/
CCCCN(CCCC)C(=O)c1cc2c(=O)n3ccccc3nc2s1	/	/	3%	/	-2%
Cc1ccc(-n2nc(C)c3c(C(=O)Nc4ccc(Br)c(C)c4)cc(C)nc32)cc1	/	/	3%	/	/
COc1ccc(-c2csc(=Nc3ccccc3)n2CCO)cc1	-5%	?	17µM*	21%	-71%
Cc1cc(NC(=O)CSc2nnnn2C2CCCC2)no1	-1%	1%	2%	-2%	16%
O=C(Nc1ccccc1N1CCOCC1)c1ccc([N+](=O)[O-])s1	/	-4%	/	/	/
O=C(CCc1ccccc1)Nc1ccc(F)cc1F	?	?	?	27%	14%
C/C(=N\Nc1ccc(Cl)c(C(=O)O)c1)c1ccc2c(c1)OCO2	1.6µM*	?	15µM*	2.2µM*	16µM*
CC(C)(C)NC(=O)CCCSc1nc2ccccc2s1	1.8µM*	?	15µM*	?	?
COCC(C)Nc1ncnc2c1cnn2-c1ccc(C)c(C)c1 (stereo not drawn)	/	/	6.7µM*	/	/
COc1ccc(C(=O)Nc2nnc(-c3ccccc3)s2)cc1	1.3µM*	18µM*	-12%	0.79µM*	/
COc1cc(/C=N/NC(=O)CCc2ccccc2)ccc1O	-1%	-2%	?	-2%	1%
Cn1c(=NC(=O)c2ccc(S(=O)(=O)N3CCCC3)cc2)sc2cc(F)ccc21	/	/	0%	/	-1%
CCCOc1ccc(-c2c(C(=O)N/N=C/c3cccs3)nnn2-c2nonc2N)cc1	4%	-5%	2%	-4%	/
O=c1c2ccccc2cnn1-c1ccc(Cl)cc1	1µM*	?	5.4µM*	1.4µM*	10µM*
O=C(CSc1nc2ccccc2[nH]1)Nc1ccc(N2CCOCC2)cc1	0%	-3%	?	2%	/
COc1cc(NC(=O)c2cc(OC)c(OC)c(OC)c2)c(OC)cc1NC(=O)CN1CCCCC1	-1%	1%	13µM*	-2%	8%
O=C(/C=C/c1ccc(F)cc1)NCCC1=CCCCC1	?	13%	15µM*	?	?
CCN(Cc1ccccc1)C(=O)Cn1c(=O)n(-c2ccc(F)c(Cl)c2)c(=O)c2sc3ccccc3c21	/	/	-2%	/	7%
CCCn1c(C)cc(C(=O)COc2ccc(C)nc2[N+](=O)[O-])c1C	18%	14%	?	4%	/
CCN(CC)C(=O)c1cn(-c2ccccc2)nc1-c1ccc2c(c1)OCCO2	18%	-9%	-1%	-5%	-25%

Source: PubChem BioAssay (National Center for Advancing Translational Sciences (NCATS))
